# Laboratory results published in PubChem BioAssay AID1321 (The Scripps Research Institute Molecular Screening Center, 2008).
# “And” between values parts separate entries of the source, which are not always exact repeats. Equal values may be shown once. Screen size: about 220,000 compounds; about 2,600 (1.2%) were called active.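 How the source made its calls: active means activation above the mean of all tested compounds plus 3 SD, set per screening run (cut at about 8.8% in these data); inactive means the rest.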 Only a selection was taken, and actives are over-represented in it overall. Some compounds were tested as several samples or in several runs, with calls that do not always agree.
# Target: Wee1-like protein kinase (Homo sapiens) (UniProt P30291)
# Assay: compounds stabilizing Wee1-luciferase fusion – cell-based, HeLa, Wee1K328M-luciferase, luminescence, primary screen (AID 1321);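 further: cells exposed to compound for 20 h before luminescence read; 0% = DMSO alone and 100% = MG132 at 30 µM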
# Conditions: HeLa Luc-Wee1K328M stability, at 5 µM, stronger effect = higher value, 100% = proteasome inhibitor MG132 effect
row,SMILES,reporter increase
1,CCOC(=O)CN(C(=O)COc1nc(C)cc(C)c1C#N)c1ccc(Cl)cc1,-2.18% (inactive)
2,Cc1cc(NC(=O)OC(C)C)ccc1-c1ccc(NC(=O)OC(C)C)cc1C,0.84% (inactive)
3,CC1CC(=O)Nc2ccccc2N1S(=O)(=O)c1cccs1 (configuration not stated),4.07% (inactive)
4,O=[N+]([O-])C(=c1ccc2c(c1)N1C3=C(CCCC3)CC3CCCCC31N=2)[N+](=O)[O-] (configuration not stated),-2.36% (inactive)
5,CC(C)Oc1ccc(C(=O)NC(C)(C)CO)cc1,-0.33% (inactive)
6,COc1ccccc1-n1cn[nH]c1=S,-1.47% (inactive)
7,CN1CCN(C(=O)CCc2nc(-c3ccc(Cl)cc3)no2)CC1,2.75% (inactive)
8,Cc1cc(C(=O)CSc2nc(N)cc(=O)[nH]2)c(C)n1Cc1ccco1,2.39% (inactive)
9,CC(C)c1ccc(C(=O)NCCCc2ccccc2)cc1,-2.16% (inactive)
10,c1ccc(-n2cccc2)c(N2CCCCC2)c1,3.42% (inactive)
11,CCOC(=O)C1CCN(C(=O)C2CCN(S(=O)(=O)c3c(C)noc3C)CC2)CC1,-0.61% (inactive)
12,Cc1[nH]n(C)c(=O)c1N=Nc1ccc(S(C)(=O)=O)cc1,1.89% (inactive)
13,CCOC(=O)c1cc(NC(=O)c2cccnc2)cc(C(=O)OCC)c1,-1.21% (inactive)
14,CCOc1cc2[nH]c(=S)n(Cc3ccc(C(=O)NCCOC)cc3)c(=O)c2cc1OCC,-1.62% (inactive)
15,COc1cccc(-c2nc3cc(C)ccc3o2)c1,1.41% (inactive)
16,C#CCNc1ccc(C(=O)OCC)cc1,-0.22% (inactive)
17,CCN(CC(=O)Nc1cccc(S(N)(=O)=O)c1)Cc1nc2ccccc2c(=O)[nH]1,-3.31% (inactive)
18,C=CCn1c(-c2sc(-c3ccccc3)nc2C)n[nH]c1=S,-4.5% (inactive)
19,O=C(Cc1ccccc1)Nc1cccc(C(=O)N/N=C/c2ccco2)c1,-1.22% (inactive)
20,O=S(=O)(Nc1ccc(Cl)cn1)c1cnc(Cl)c(Br)c1,-0.3% (inactive)
21,CCc1ccccc1NC(=O)CSc1nnc(CCNC(=O)OC(C)(C)C)o1,5.87% (inactive)
22,CC(=O)c1cc(C#N)c(SCC(=O)C(C)(C)C)nc1C,0.58% (inactive)
23,CCCCOC(=O)c1ccc(NC(c2ccc(C)cc2)P(=O)(OC)OC)cc1 (configuration not stated),8.49% (inactive)
24,Fc1ccccc1/C=N/n1c(-c2cccnc2)n[nH]c1=S,0.63% (inactive)
25,O=C(CCl)Nc1cccc(CP(=O)(c2ccccc2)c2ccccc2)c1,1.71% (inactive)

row,SMILES,reporter increase
1,CCC(=O)/C=C1\Sc2ccccc2N1CC,-1.98% (inactive)
2,COc1cc(OC)cc(/C(N)=N/O)c1,5.93% (inactive)
3,Cc1ccc(/C=N/NC(=O)CSc2ccccn2)o1,3.47% (inactive)
4,Cc1ccccc1OCC(=O)Nc1ccc(N2CCN(C(=O)C(C)C)CC2)c(Cl)c1,-0.59% (inactive)
5,O=C(N/N=C/c1ccc(OCC2COCCO2)cc1)c1ccc(Br)cc1 (configuration not stated),10.9% (active)
6,NS(=O)(=O)c1ccc(NC2=CC(c3ccc(F)cc3)N(c3ccc(S(N)(=O)=O)cc3)C2=O)cc1 (configuration not stated),0.72% (inactive)
7,O=C(c1cc(COc2c(F)cccc2F)on1)N1CCSCC1,-0.41% (inactive)
8,[O-][N+]12CCCCC1CCCC2CO (configuration not stated),-2.55% (inactive)
9,Cc1cccc(OCC(=O)Nc2ccccc2F)c1,12.9% (active)
10,CN(C)N=Nc1ccc2nc[nH]c2c1,2.5% (inactive)
11,COCCOC(=O)c1c(C)oc2cc(Br)c(OCC(N)=O)cc12,10.5% (active)
12,Cc1cc(C)c2nc(NC(=O)C3CCCO3)sc2c1 (configuration not stated),9.43% (active)
13,Cc1ccc(C)c(NC(=S)NNC(=O)c2csc(C)c2)c1,1.58% (inactive)
14,CCCCNC(=S)N/N=C1\CCCCc2ccccc21,9.73% (active)
15,O=C(NCc1csc(-c2cccs2)n1)C1CC1,-1.28% (inactive)
16,CCCC1CCC(=NNC(=S)NCCc2ccccc2)CC1 (configuration not stated),-0.9% (inactive)
17,Cc1cccc(OCC(=O)NC(=S)Nc2ccccc2N2CCOCC2)c1,0.28% (inactive)
18,O=C(/C=C/Nc1ccc(S(=O)(=O)Nc2cnc3ccccc3n2)cc1)c1cccnc1,-0.5% (inactive)
19,Nc1nnc(SCn2nnc3ccccc3c2=O)s1,-0.04% (inactive)
20,COc1ccc(NC(=S)Nc2ccccc2Cl)cn1,4.13% (inactive)
21,OCCN1CCN(C(=S)c2ccc(-c3ccccc3)cc2)CC1,-3.59% (inactive)
22,COc1ccc2nc(Nc3nc4cc5c(cc4s3)OCCO5)sc2c1,0.78% (inactive)
23,CN(C)S(=O)(=O)c1cccc(-c2nn(-c3ccccc3)cc2/C=C2\SC(=S)N(CC(=O)O)C2=O)c1,-2.5% (inactive)
24,CN(c1cccc(NC(=O)Nc2ccc(Cl)cc2)c1)S(C)(=O)=O,4.1% (inactive)
25,Cc1c(S(=O)(=O)NCc2ccccc2)c(=O)n(C)c(=O)n1C,-0.22% (inactive)

row,SMILES,reporter increase
1,O=C(COC(=O)c1ccc(F)cc1F)Nc1ncccn1,0.53% (inactive)
2,Cc1nnc(CN(C)Cc2cn[nH]c2-c2ccc(-c3ccccc3)cc2)o1,10.8% (active)
3,CCN1/C(=C/C(=S)Nc2ccccc2)Sc2ccccc21,11.6% (active)
4,O=S(=O)(NCc1ccccn1)c1ccc(Br)s1,9.46% (active)
5,Cc1cccc(N(C)C(=O)c2cc3c(=O)[nH]c4ccc(C)cc4c3s2)c1,0.97% (inactive)
6,CCOc1ccc(/C=N/Nc2nncc(-c3ccccc3)n2)cc1OC,16.9% (active)
7,Cc1ccc(F)cc1NC(=O)N1CCCN(c2ccc(C(F)(F)F)cn2)CC1,-2.91% (inactive)
8,CCOC(=O)c1c(C)nn(-c2ncccc2NC(=O)CCC(=O)O)c1C,-3.19% (inactive)
9,Cc1cccc(C(=O)c2cccc(C)c2)c1,-0.47% (inactive)
10,C/C(=N\NC(=S)Nc1ccc(C)cc1)c1cc2ccccc2o1,5.15% (inactive)
11,COc1ccc(OCC(=O)OCC(=O)Nc2ccc(S(=O)(=O)N3CCCCC3)cc2)cc1,-0.17% (inactive)
12,Cc1nnc(SCC(=O)N2c3ccccc3C(C)(c3ccc(Cl)cc3)CC2(C)C)s1 (configuration not stated),11.3% (active)
13,Cc1nn(-c2ccccc2)c(=O)c2noc(C)c12,3.18% (inactive)
14,Cc1nc(-c2nnc(SCC(=O)Nc3cc(C(F)(F)F)cc(C(F)(F)F)c3)n2C)cs1,2.29% (inactive)
15,O=C(O)C#Cc1cccc2ccccc12,6.16% (inactive)
16,COc1ccc(NC(=O)c2cn(-c3ccccc3)nc2SC)cc1,-2.29% (inactive)
17,CCc1ccc[n+](-c2nc([O-])sc2C=O)c1,10.2% (active)
18,Cc1csc(/N=C/N(C)C)c1C#N,-2.57% (inactive)
19,Cc1ccc(S(=O)(=O)/N=C(/Nc2ccccn2)c2ccc(Cl)cc2)cc1,11.1% (active)
20,O=C(N/N=C\c1cc(Br)c(Br)o1)C1COc2ccccc2O1 (configuration not stated),3.79% (inactive)
21,Cc1cccc2c(=O)n3c(nc12)CCCCC3,-0.11% (inactive)
22,Cc1ccc(Nc2nc(N)nc(CSc3nnc(C)s3)n2)cc1,9.2% (active)
23,O=S(=O)(Cc1noc(-c2ccc(OC(F)(F)F)cc2)n1)c1ccc(F)cc1,4.61% (inactive)
24,N#C/C(=C\c1ccc(-c2cccc([N+](=O)[O-])c2)o1)C(=O)NCCN1CCOCC1,9.19% (active)
25,NC(=O)Cc1ccc2sc(-c3ccccc3)nc2c1,14.1% (active)

row,SMILES,reporter increase
1,O=C(CCNc1n[nH]c(=O)[nH]c1=O)N/N=C\c1ccc(Br)cc1,-1.51% (inactive)
2,CCN(CC(=O)Nc1ccc(Cl)c(S(=O)(=O)N(C)C)c1)Cc1nc2ccccc2c(=O)[nH]1,9.09% (active)
3,COc1ccccc1N1CCN(C(=O)c2cn(-c3ccccc3)nc2-c2cccnc2)CC1,-0.84% (inactive)
4,Nc1c(-c2ccc(F)cc2)cnc2ncnn12,-2.59% (inactive)
5,Cc1nc(/N=C(\N)NC(=O)NC2CCCCC2)nc2ccccc12,-1.12% (inactive)
6,N#Cc1ccc(Oc2ccc(C(F)(F)F)cc2NC(=O)c2ccc(F)cc2)cc1,2.35% (inactive)
7,COCC(C)OC(=O)c1c(N)n(CCCN2CCOCC2)c2nc3ccccc3nc12 (configuration not stated),-0.94% (inactive)
8,Cc1ccc(Nc2nc(N)nc(CN3CCN(Cc4ccccc4)CC3)n2)cc1Cl,4.72% (inactive)
9,CC1(C)CN(c2ccc(-c3ccnc4ncnn34)cc2)C1=O,9.83% (active)
10,C=CCN(C(=O)Nc1ccc2c(c1)nc(C)n2C)c1ccccc1,-1.11% (inactive)
11,CC1CC(NC(=O)/C(C#N)=C/c2ccc[nH]2)CC(C)(C)C1 (configuration not stated),1.3% (inactive)
12,O=C(Nc1ccccc1)c1cccnc1Nc1ccccc1,-2.05% (inactive)
13,CCOc1ccc(CN(Cc2ccco2)C(c2cccs2)c2nnnn2C(C)(C)C)cc1 (configuration not stated),9.99% (active)
14,CNC(=S)NNC(=O)c1oc2nc(-c3ccccc3)cc(-c3ccco3)c2c1N,-0.32% (inactive)
15,COc1ccc(O)c(C(=O)c2cnc3c(c2)c(-c2ccc(F)cc2)c(C#N)c(=O)n3C)c1,9.71% (active)
16,COc1ccc(O)c(C(=O)c2cnc3onc(C(C)C)c3c2)c1,-2.73% (inactive)
17,CCN(CC)CCCN=Cc1c(O)n(-c2ccc(C)cc2)c(=O)c2ccccc12,5.68% (inactive)
18,COc1ccc(Br)cc1/C=N/NC(=O)c1cccc(S(=O)(=O)N2CCOCC2)c1,8.21% (inactive)
19,COc1ccccc1-n1c(-c2cc(-c3ccco3)[nH]n2)n[nH]c1=S,2.11% (inactive)
20,CC(C)CNC(=O)/C=C/C(=O)O,31.4% (active) and -2.62% (inactive)
21,O=C(CSc1nnnn1-c1ccc(O)cc1)c1ccc(F)cc1,-3.92% (inactive)
22,O=C(O)C(NS(=O)(=O)c1cccc2nsnc12)c1ccccc1 (configuration not stated),-0.72% (inactive)
